Test results published in PubChem BioAssay (NCATS).
Inconclusive results are not listed. A number with no mark means an inactive call. The call rests on the fitted dose curve; in most records, active means well fitted curve in either direction with a large enough effect (not every such curve was filed as active); inconclusive means small, poorly fitted or top-dose-only effect, or another doubt; inactive means flat fitted curve, though single readings scatter.

Assay: Stat Signaling Pathway (AID 446)
Conditions: ME-180 (cervical carcinoma) SIE beta-lactamase reporter, IL-6 stimulated, 5 h; series mostly up to 17.2 µM; activity, negative = inhibition: at the top concentration
Protocol: NCGC Assay Overview: The IL-6/STAT signaling pathway was assayed in ME-180 cervical carcinoma cells by a beta-lactamase reporter gene controlled by a STAT Inducible Element (SIE). This reporter is induced by IL-6 at 40 pM AC50 and inhibited by the pan JAK inhibitor, 2-(1,1-Dimethylethyl)-9-fluoro-3,6-dihydro-7H-benz[h]-imidaz[4,5-f]isoquinolin-7-one, at approximately 10 nM AC50. Plated cells were incubated overnight and on the following day, stimulated with 40 pM IL-6 for 5 hrs. The assay was screened at the AC50 of IL-6 activation to identify both inhibitors and activators of IL-6/STAT signaling.
NCGC Assay Protocol Summary: Cells were trypsinized, washed in assay medium (AM, OPTI MEM with 0.5% fetal bovine serum, 0.1 mM nonessential amino acids, 1 mM sodium pyruvate, 10mM HEPES pH 7.3, 100U/ml penicillin, and 100 ug/ml streptomycin) and suspended at 6 x 10e5/ml in AM. Approximately […] cells in 5 uL/well was dispensed into 1536 well plates and the cells were incubated overnight at 37 C. 23 nL of compound were delivered by a pin tool and 1 uL of IL-6 (40 pM final concentration in AM) was added. After centrifugation at 1000 rpm for less than a minute, plates were incubated at 37C for 5 hrs. One uL of detector mix (LiveBLAzerTM, Invitrogen) was added, the plates incubated at room temperature for 2.5 hrs, and fluorescence intensity at 460 and 530 nm emission was measured at 405 nm excitation by an Envision (Perkin Elmer) or Safire II (Tecan). Data were normalized by GeneData to the controls for AC90 stimulation (300 pM IL-6) and to AC90 inhibition (125 nM Jak inhibitor, 40 pM IL-6 in AM).
On the % scale 0 is the no-effect control and ±100 the full control effect.

SMILES	activity, negative = inhibition
COc1ccc(C(=O)CN2CCOCC2)cc1F	14.7%
C=CCOC(=O)C1=C(C)OC(N)=C(C#N)[C@@]12C(=O)N(CC(N)=O)c1ccccc12	10.5%
Cc1ccc(C)c(C2(O)CC(C)N(C)CC2C)c1 (stereo not given)	-2.94%
C=CCn1c(O)c(C=Nc2ccc(N(CC)CC)cc2)c(=O)[nH]c1=O	-13.3%
COc1cc2[nH]c(=O)n(-c3cccc(Cl)c3)c(=O)c2cc1OC	7.9%
O=c1[nH]c(=O)n(-c2cccc(Cl)c2)c(O)c1C=NCCN1CCCCC1	2.69%
NC(N)=Nc1ccc2[nH]c3c(c2c1)C[C@]1(O)[C@@H]2Cc4ccc(O)c5c4[C@]1(CCN2CC1CC1)[C@H]3O5	-18.3% [at 38 µM]
CC(=O)OC1N=C(c2ccccc2)c2ccccc2NC1=O (stereo not given)	-8.94%
C[C@@]12CC[C@H]3[C@@H](CCC4=CC(=O)CC[C@]43C)[C@H]1CCC2=O	-0.366% [at 38 µM]
CC(C)(C)NC[C@H](O)c1ccccc1Cl	-5.97% [at 38 µM]
O=c1[nH]c(=O)n(Cc2ccco2)c(O)c1C=NCCN1CCOCC1	-4.3%
CCCCNC(=O)Nc1ccc(C(O)(C(=O)OCC)C(F)(F)F)cc1 (stereo not given)	-1.79%
Oc1ccc2c3c1O[C@@H]1[C@@H](O)CC[C@]4(O)[C@H](C2)N(CC2CCC2)CC[C@@]314	21.1% [at 38 µM]
COc1cccc(-n2c(C)nc3ccccc3c2=O)c1	1.91%
CC1CN=C(Nc2ccc(N(C)C)cc2)S1 (stereo not given)	9.23%
O=c1c(C=NCCN2CCNCC2)c(O)n(C2CCCCC2)c(=O)n1C1CCCCC1	1.86%
CC1(C)NCCN2C(=O)CSC21 (stereo not given)	4.62%
COc1ccc(Cn2c(O)c(C=NCCN3CCOCC3)c(=O)[nH]c2=O)cc1	4.8%
C[C@H](N[C@@H](C)CCc1ccccc1)[C@H](O)c1ccc(O)cc1	28.9% [at 38 µM]
CCCCOCCCn1c(N)c(C(=O)OC(C)COC)c2nc3ccccc3nc21 (stereo not given)	-4.1%

SMILES	activity, negative = inhibition
COc1ccc(C2SCC(=O)Nc3c2c(=O)[nH]n3C2CCCCCC2)cc1 (stereo not given)	-23.4%
CC(=O)[C@@]1(O)CC[C@H]2[C@@H]3CC=C4C[C@@H](O)CC[C@]4(C)[C@H]3CC[C@@]21C	3.34%
OCCOCC#CCN1CCOCC1	4.66%
C[N+]1(C)CCO[C@@](O)(c2ccc(-c3ccc([C@]4(O)C[N+](C)(C)CCO4)cc3)cc2)C1	2.78% [at 38 µM]
CC(C)(C)c1ccc(O)c(C[N+](C)(C)C)c1	6.48% [at 7.69 µM]
CN(C)[C@H]1C(=O)C(C(N)=O)=C(O)[C@]2(O)C(=O)C3=C(O)c4c(O)cccc4[C@@](C)(O)[C@H]3C[C@@H]12	-1.57%
CNc1ccc2oc(C[C@@H]3O[C@@]4(CC[C@H]3C)O[C@@H]([C@@H](C)C(=O)c3ccc[nH]3)[C@@H](C)C[C@H]4C)nc2c1C(=O)O	14.6% [at 38 µM]
CCCc1nc2ccccc2c(=O)n1-c1ccccc1OC	2.3%
O=C(CN1CCN(CCO)CC1)Nc1ccc(Cl)cc1C(=O)c1ccccc1	-1.19%
COCCOC(=O)C1=C(N)Oc2c(c(=O)oc3ccccc23)[C@@]12C(=O)Nc1ccccc12	0.86%
Cc1c(N=Cc2c(O)n(CCc3ccccc3)c(=O)[nH]c2=O)c(=O)n(-c2ccccc2)n1C	-4.27%
O=c1[nH]c(=O)n(Cc2ccco2)c(O)c1C=NCCCn1ccnc1	-0.0527%
C=CCn1c(O)c(C=NCCN(C)C)c(=O)[nH]c1=O	-6.05%
CN1CCc2nc(SCC(=O)OC(C)(C)C)c(C#N)cc2C1	0.824%
CCc1nc(N2CCNCC2)c(C#N)c2c1CSC(C)(C)C2	-7.88%
CCOc1ccc(-n2c(O)c(C=NCCN3CCNCC3)c(=O)[nH]c2=O)cc1	2.43%
CCN1C[C@]2(C)CC[C@@H](O)[C@]34[C@@H]5CC6[C@@H](OC)C[C@@](O)([C@H]5[C@@H]6O)[C@@H](C[C@@H]23)[C@H]14	12.5% [at 38 µM]
COc1ccc(Cn2c(O)c(C=NCCCn3ccnc3)c(=O)[nH]c2=O)cc1	0.829%
Nc1ncc(P(=S)(N2CCOCC2)N2CCOCC2)s1	5.17%
N[C@@H]1CCc2cc(O)c(O)cc2C1	13.8% [at 38 µM]
